Compound activity from PubChem BioAssay.
B2AR arrestin ag: ADRB2 beta-arrestin recruitment. 44,000 tested, under 10 active. HTLA Tango cells, beta-arrestin recruitment, luciferase luminescence, 18 h. Potency, µM (highest dose often 46.1 µM), hits mostly activators. AID 1347077;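 also: potency is read from the fitted curve at half-maximal effect; 0% = DMSO and full agonism = EC100 isoproterenol or metaproterenol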
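Receptor–beta-arrestin recruitment read by tTA-responsive luciferase: compound titrations (up to 46 µM) incubated 18 h with Tango cells, then luminescent substrate 15 min at room temperature. Concentration-response fits classified by r2, efficacy and activity.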
HTT-AS act: HTT-AS promoter activation; Potency, µM (titrated, usually from 57.5 µM), for the others: at the top dose activity change, positive = activation, hits mostly activators; 48,000 compounds, 0.24% hits; HEK293 HTT-AS promoter firefly luciferase reporter, 24 h; response scale: percent change from vehicle, -100% = no light; also: potency is read from the fitted curve at half-maximal effect; nearly all actives have a fitted effect of over 55% in size
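Quantitative HTS used concentration series of up to 57.5 uM final on HEK293 luciferase reporter cells, 24 h at 37 degrees C. Readout was Dual-Glo firefly luminescence.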
HTT promoter inh: inhibits huntingtin promoter activity; 48,000 compounds, 0.93% hits; AID 1508623; HEK293 HTT promoter firefly luciferase reporter, 24 h; Potency, µM (highest dose often 57.5 µM), without a hit: at the highest dose activity change, negative = inhibition, actives largely listed as inhibitors; also: potency is read from the fitted curve at half-maximal effect; nearly all actives have a fitted effect of over 50% in size
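HEK293 luciferase promoter-reporter cells (2,500/well) plated 24 h, then compounds added at up to 57.5 uM final for 24 h at 37 °C. Firefly luminescence by Dual-Glo, normalized to vehicle (0%) and zero RLU (-100%).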
NTMT1 inh: NTMT1 methyltransferase inhibition; Q9BV86; NTMT1 MTase-Glo SAH luminescence, purified enzyme; Potency, µM (doses to about 114 µM), without a hit: top-dose activity change, negative = inhibition, hits mostly inhibitors; 59,000 compounds, 2.5% hits;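 also: potency is read from the fitted curve at half-maximal effect; plate controls were DMSO vehicle for no effect and no enzyme for full effect; nearly all actives have a fitted effect of over 65% in size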
GALK inhibitor: inhibits human galactokinase. 44,000 tested, under 10 active. P51570. recombinant GALK, Kinase-Glo ATP luminescence, 1 h. AID 1347072. Potency, µM (highest dose often 57.5 µM), for the others: top-dose activity, negative = inhibition, most hits filed as inhibitors;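 also: plate controls were full GALK reaction for no effect and reaction lacking GALK for full effect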
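Human GALK (5 nM) was incubated with 35 uM ATP and 100 uM galactose in 20 mM HEPES pH 8.0 with MgCl2, NaCl, DTT and BSA for 1 h at room temperature. Remaining ATP was measured by Kinase-Glo Plus luminescence.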
PTAP-TSG101 blk: blocks PTAP binding to human TSG101, validation. Q99816. Fluorescence polarization, FITC-PTAP peptide/Tsg101, 20 min. Potency, µM (top dose mostly 115 µM), actives largely listed as inhibitors. 44,000 tested, under 10 active. AID 1347069; also: potency is read from the fitted curve at half-maximal effect; 0% is about no effect
Target sequence (Q99816 whole entry, looked up): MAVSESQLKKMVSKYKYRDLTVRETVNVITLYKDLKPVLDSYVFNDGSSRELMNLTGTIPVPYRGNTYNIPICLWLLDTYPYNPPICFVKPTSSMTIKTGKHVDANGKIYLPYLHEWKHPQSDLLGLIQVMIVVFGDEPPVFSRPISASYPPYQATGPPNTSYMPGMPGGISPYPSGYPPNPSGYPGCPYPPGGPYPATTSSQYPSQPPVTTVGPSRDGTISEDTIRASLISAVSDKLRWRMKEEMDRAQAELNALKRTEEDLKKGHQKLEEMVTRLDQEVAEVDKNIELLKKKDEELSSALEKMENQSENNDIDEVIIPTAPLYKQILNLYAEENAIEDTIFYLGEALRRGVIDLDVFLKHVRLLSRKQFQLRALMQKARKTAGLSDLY
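The Tsg101 binding domain, at 10 uM final, is mixed with compound and a FITC peptide bearing the PTAP motif (50 nM final). After 20 min at r.t., polarization is measured; actives defined by CRC class, efficacy cut-off 60% inhibition.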
An asterisk follows results filed as active; i = inactive; u = inconclusive; x = no result given; ! = repeats disagree; [ ] = remark or other dose. The sample as a whole holds a higher share of hits than the screen did. Calls follow the shape of the dose curve; as a rule, active = well fitted curve in the direction sought with a large enough effect; inconclusive = small, poorly fitted or top-dose-only effect, or another doubt; inactive = no such curve, though single readings can be large; an effect the other way counts as inactive or inconclusive.

SMILES | B2AR arrestin ag | HTT-AS act | HTT promoter inh | NTMT1 inh | GALK inhibitor | PTAP-TSG101 blk
Cc1ccc(-n2ncc(C(=O)NCCN3CCC(Cc4ccccc4)CC3)c2C2CCN(C(=O)OC(C)(C)C)CC2)cc1 | i | -55.8% | u | 89.1µM* | 0.8% | i
COc1ccc(N2CCN(C(=O)C3CCN(Cc4nc(-c5ccc(Cl)cc5)oc4C)CC3)CC2)cc1 | i | -21.6% | -27.6% | 89.1µM* | -16.7% | i
CC1(C)CC[C@]2(C(=O)O)CC[C@]3(C)C(=CCC4[C@@]5(C)C[C@@H](O)[C@H](O)[C@@](C)(CO)C5CC[C@]43C)[C@@H]2[C@@H]1O (stereo not given in full) | x | x | x | 21.2%[29.8 µM] | x | x
CCOc1ccc(NC(=O)c2ncn(-c3ccccc3)n2)cc1 | i | 8.91µM* | 36.0% | -2.9% | 3.1% | i
CC[C@H](C)[C@@H]([C@@H](CC(=O)N1CCC[C@H]1[C@H](OC)[C@@H](C)C(=O)N[C@@H](Cc1ccccc1)c1nccs1)OC)N(C)C(=O)[C@@H](NC(=O)[C@H](C(C)C)N(C)C)C(C)C | x | x | x | 14.1% | x | x
COc1cc(NS(=O)(=O)c2cc(Br)cc3c2N(C(=O)C2CC2)CC3)cc(OC)c1 | i | -96.2% | 15.8µM* | 7.1% | -2.1% | i
CCCCS(=O)(=O)Nc1ncnc(OCCOc2ncc(Br)cn2)c1-c1ccc(Br)cc1 | x | x | x | 2.9%[57.5 µM] | x | x
Cc1ccc(Cl)cc1N1CCN(CCCNC(=O)c2ccc3nc(N4CCCCC4)sc3c2)CC1 | i | -36.3% | u | u | -2.4% | i
O=C(Nc1cccc(C(F)(F)F)c1)c1cccc2cc(Oc3cc(CO)ncn3)ccc12 | x | x | x | 18.3% | x | x
COC(=O)c1c(C)oc2ccc(N(C(=O)c3ccncc3)S(=O)(=O)c3cc(C)ccc3C)cc12 | i | -38.6% | 28.2µM* | 1.7% | -0.9% | i
Cc1ccc(C)c(Cn2c(=O)n(CCCCC(=O)NCc3ccccc3Cl)c(=O)c3ccccc32)c1 | i | -7.3% | 2.2% | 79.4µM* | 6.7% | i
COC(=O)c1c(C)oc2ccc(N(C(=O)c3ccncc3)S(=O)(=O)c3ccc(Br)cc3)cc12 | i | -10.9% | u | -1.0% | -2.0% | i
COc1cc(C(=O)Nc2cc(C)ccc2OCc2cc(=O)n3cc(C)sc3n2)cc(OC)c1OC | i | -13.0% | -7.8% | 3.2% | -1.2% | i
CC(C)=C1C[C@@]2(C)C(=CC1=O)CC[C@@H](OC(=O)/C(C)=C/CO)[C@@H]2C | x | x | x | 4.6%[29.8 µM] | x | x
CCCC(=O)N(c1ccc2oc(C)c(C(C)=O)c2c1)S(=O)(=O)c1ccc(CC)cc1 | i | -54.4% | 5.01µM* | -5.8% | 0.0% | i
CCOC(=O)C1=C(CN2CCN(c3ccc(OC)cc3)CC2)NC(=O)NC1c1ccc(OC)cc1 (stereo not given) | i | -24.5% | u | u | 0.9% | i
CCOC(=O)c1cnc2ccc(OC)cc2c1NCCc1ccccc1 | i | -76.6% | 31.6µM* | -2.1% | 0.0% | i
Nc1nc(=S)c2[nH]cnc2[nH]1 | x | -13.2% | u | 3.55µM* | x | x
COc1ccc(OC)c(CCNc2ncnc3onc(C)c23)c1 | i | -71.0% | 15.8µM* | -11.6% | 1.8% | i
COC(O)(CC(C)C)C1Oc2cc(C)[nH]c(=O)c2O1 (stereo not given) | x | x | x | 4.3%[57.5 µM] | x | x
Cc1cccc(N2CCN(C(=O)C3CCN(C(=O)c4cc5sccc5n4C)CC3)CC2C)c1 (stereo not given) | i | -55.3% | 22.4µM* | -0.9% | 5.8% | i
Cc1cccc(C(=O)Nc2c(C(=O)NCc3ccc(Cl)cc3)sc3nc(C)cc(C)c23)c1 | i | -50.3% | u | 11.0% | 0.1% | i
COc1cc(C2CC(=O)c3c([nH]c(C(=O)OC4CCCC4)c3C)C2)cc(OC)c1OC (stereo not given) | i | -54.0% | 4.47µM* | -5.4% | -2.7% | i
CC(C)CCNC(=O)C1CCN(C(=O)c2cc3sccc3n2Cc2ccc(Cl)cc2)CC1 | i | -62.1% | 25.1µM* | 2.6% | 4.4% | i
